Data reported in PubChem BioAssay (NCATS).
Results filed as inconclusive are left out. Active and inactive are the calls of the source. The call rests on the fitted dose curve; in most records, active means well fitted curve in the direction sought with a large enough effect; inconclusive means small, poorly fitted or top-dose-only effect, or another doubt; inactive means no such curve, though single readings can be large; an effect the other way counts as inactive or inconclusive.

What was measured:
[1] = qHTS of pediatric cancer cell lines to identify multiple opportunities for drug repurposing: Primary screen for DAOY cells (AID 1347090); further: nearly all actives have a fitted effect of over 55% in size; further: potency means the concentration at half of the fitted maximal effect
In short: (§1)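 Viability measured as metabolically active cells via CellTiter-Glo luminescence following 48 hours of compound exposure, 11-point dilutions in confirmatory testing. 500-1,000 cells/well plated 5 hours before dosing; controls were DMSO and 2.3 µM bortezomib.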

[2] = qHTS of pediatric cancer cell lines to identify multiple opportunities for drug repurposing: Primary screen for A673 cells (AID 1347092); further: potency means the concentration at half of the fitted maximal effect; nearly all actives have a fitted effect of over 45% in size
In short: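 Cells are plated, rested 5 h, dosed by pintool, incubated 48 h, then lysed with CellTiter-Glo and read by luminescence. DMSO is the neutral control; bortezomib at 2.3 uM final is the positive control.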

[3] = qHTS of pediatric cancer cell lines to identify multiple opportunities for drug repurposing: Primary screen for SK-N-MC cells (AID 1347093); further: potency means the concentration at half of the fitted maximal effect
In short: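 Metabolically active cells were quantified by ATP-dependent luminescence (CellTiter-Glo, 15 min at room temperature) following 48 h treatment. Cells had been plated at 500-1,000 per well and settled for 5 h beforehand.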

[4] = qHTS of pediatric cancer cell lines to identify multiple opportunities for drug repurposing: Primary screen for BT-37 cells (AID 1347094); further: potency means the concentration at half of the fitted maximal effect
In short: (§2)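 Phenotypic viability qHTS, 48 h compound exposure, CellTiter-Glo luminescence read-out; multi-concentration dosing so that potency and efficacy derive directly from the primary screen's curves.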

[5] = qHTS of pediatric cancer cell lines to identify multiple opportunities for drug repurposing: Primary screen for U-2 OS cells (AID 1347096); further: nearly all actives have a fitted effect of over 50% in size
In short: (§3)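 Viability after 48 h compound treatment at 37C, 500-1,000 cells/well, read as ATP luminescence with CellTiter-Glo. Primary screens used 11-point (MIPE, 0.78 nM-46 µM) or 8-point (NPC, 0.59 nM-46 µM) final concentrations; follow-up screens used 11-point dilutions.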

[6] = qHTS of pediatric cancer cell lines to identify multiple opportunities for drug repurposing: Primary screen for Saos-2 cells (AID 1347097); further: nearly all actives have a fitted effect of over 40% in size; further: potency means the concentration at half of the fitted maximal effect
In short: as §2

[7] = qHTS of pediatric cancer cell lines to identify multiple opportunities for drug repurposing: Primary screen for Rh18 cells (AID 1347102); further: nearly all actives have a fitted effect of over 65% in size; further: potency means the concentration at half of the fitted maximal effect
In short: as §3

[8] = qHTS of pediatric cancer cell lines to identify multiple opportunities for drug repurposing: Primary screen for OHS-50 cells (AID 1347103); further: nearly all actives have a fitted effect of over 40% in size; further: potency means the concentration at half of the fitted maximal effect
In short: (§4)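 Cells (500-1,000/well) rested 5 h, then received compounds for 48 h; metabolically active cells were measured by CellTiter-Glo luminescence. Final concentrations spanned up to 46 µM (MIPE, 11-point) or 0.59 nM-46 µM (NPC, 8-point) in primary screens, 11-point in follow-ups.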

[9] = qHTS of pediatric cancer cell lines to identify multiple opportunities for drug repurposing: Primary screen for RD cells (AID 1347104); further: nearly all actives have a fitted effect of over 55% in size; further: potency means the concentration at half of the fitted maximal effect
In short: as §2

[10] = qHTS of pediatric cancer cell lines to identify multiple opportunities for drug repurposing: Primary screen for MG 63 (6-TG R) cells (AID 1347105); further: nearly all actives have a fitted effect of over 50% in size; further: potency means the concentration at half of the fitted maximal effect
In short: as §2

[11] = qHTS of pediatric cancer cell lines to identify multiple opportunities for drug repurposing: Primary screen for control Hh wild type fibroblast cells (AID 1347106); further: nearly all actives have a fitted effect of over 55% in size; further: potency means the concentration at half of the fitted maximal effect
In short: as §3

[12] = qHTS of pediatric cancer cell lines to identify multiple opportunities for drug repurposing: Primary screen for Rh30 cells (AID 1347107); further: nearly all actives have a fitted effect of over 75% in size; further: potency means the concentration at half of the fitted maximal effect
In short: as §3

[13] = qHTS of pediatric cancer cell lines to identify multiple opportunities for drug repurposing: Primary screen for SJ-GBM2 cells (AID 1347091); further: potency means the concentration at half of the fitted maximal effect
In short: as §1

[14] = qHTS of pediatric cancer cell lines to identify multiple opportunities for drug repurposing: Primary screen for NB-EBc1 cells (AID 1347095); further: potency means the concentration at half of the fitted maximal effect
In short: as §2

[15] = qHTS of pediatric cancer cell lines to identify multiple opportunities for drug repurposing: Primary screen for SK-N-SH cells (AID 1347098); further: nearly all actives have a fitted effect of over 65% in size; further: potency means the concentration at half of the fitted maximal effect
In short: as §4

[16] = qHTS of pediatric cancer cell lines to identify multiple opportunities for drug repurposing: Primary screen for NB1643 cells (AID 1347099); further: nearly all actives have a fitted effect of over 50% in size; further: potency means the concentration at half of the fitted maximal effect
In short: as §2

[17] = qHTS of pediatric cancer cell lines to identify multiple opportunities for drug repurposing: Primary screen for LAN-5 cells (AID 1347100); further: potency means the concentration at half of the fitted maximal effect
In short: as §3

[18] = qHTS of pediatric cancer cell lines to identify multiple opportunities for drug repurposing: Primary screen for BT-12 cells (AID 1347101); further: nearly all actives have a fitted effect of over 25% in size
In short: as §4

Measured: Potency

CC(C)(C)NC(=O)Nc1cccc(Nc2ncc(F)c(NC(C)(C)CO)n2)c1
active: [2] 18.7 µM | [3] 3.32 µM
inactive: [1] | [4] | [5] | [6] | [7] | [8] | [9] | [10] | [11] | [12]

Cn1cc(C=C2C(=O)Nc3cccnc32)c2ccccc21
inactive: [1] | [13] | [4] | [14] | [5] | [6] | [15] | [16] | [17] | [18] | [7] | [10] | [11] | [12]

CO[C@H]1C[C@@H]2CC[C@@H](C)[C@@](O)(O2)C(=O)C(=O)N2CCCC[C@@H]2C(=O)O[C@H]([C@H](C)C[C@@H]2CC[C@H](OC(=O)C(C)(CO)CO)[C@H](OC)C2)CC(=O)[C@H](C)C=C(C)[C@@H](O)[C@@H](OC)C(=O)[C@H](C)C[C@H](C)C=CC=CC=C1C
inactive: [15] | [11]
active: [13] 11.8 µM | [4] 30.6 µM | [14] 9.35 µM | [6] 16.6 µM | [16] 23.5 µM | [17] 20.9 µM | [7] 29.6 µM

CCOC(CN1C(=O)[C@](CC(=O)Nc2ccc(C)cc2)(NC(=O)Nc2ccc(C)cc2)c2ccccc21)OCC
inactive: [5] | [15] | [11] | [12]
active: [2] 29.6 µM

CO[C@@H](C(=O)N1Cc2[nH]nc(NC(=O)c3ccc(N4CCN(C)CC4)cc3)c2C1)c1ccccc1
active: [13] 0.187 µM | [2] 5.9 µM | [3] 0.118 µM | [6] 0.833 µM | [15] 2.15 µM | [16] 0.118 µM | [17] 0.0372 µM | [7] 0.935 µM | [9] 5.26 µM | [10] 1.48 µM | [11] 9.35 µM
inactive: [12]

COCCCCC(=NOCCN)c1ccc(C(F)(F)F)cc1
active: [2] 23.5 µM | [3] 10.5 µM | [15] 24.1 µM | [9] 33.2 µM
inactive: [13] | [4] | [14] | [5] | [16] | [17] | [7] | [11]

O=C(O)c1ccc(-c2c[nH]c3ncc(-c4ccccc4)cc23)cc1C1CCCC1
active: [3] 0.166 µM
inactive: [1] | [4] | [14] | [5] | [6] | [18] | [7] | [11]

Cc1ccc(/C=N/NC(=O)c2ccccc2Oc2ccccc2)o1
inactive: [5] | [10] | [11]
active: [13] 20.9 µM | [3] 16.6 µM | [14] 23.5 µM | [16] 18.7 µM | [8] 21.7 µM

CO[C@H]1C(=O)[C@]2(C)[C@@H](OC)C[C@H]3OC[C@@]3(OC(C)=O)[C@H]2[C@H](OC(=O)c2ccccc2)[C@]2(O)C[C@H](OC(=O)[C@H](O)[C@@H](NC(=O)OC(C)(C)C)c3ccccc3)C(C)=C1C2(C)C
active: [3] 29.6 µM | [6] 0.001 µM | [17] 0.001 µM | [8] 0.685 µM
inactive: [5] | [15] | [11] | [12]

O=C(O)Cc1cccc2ccccc12
inactive: [1] | [13] | [4] | [14] | [6] | [15] | [16] | [17] | [18] | [7] | [8] | [9] | [10] | [11] | [12]

CO[C@H]1C[C@@H]2CC[C@@H](C)[C@@](O)(O2)C(=O)C(=O)N2CCCC[C@@H]2C(=O)O[C@H]([C@H](C)C[C@@H]2CC[C@H](OCCO)[C@H](OC)C2)CC(=O)[C@H](C)C=C(C)[C@@H](O)[C@@H](OC)C(=O)[C@H](C)C[C@H](C)C=CC=CC=C1C
active: [2] 11.8 µM | [4] 10.9 µM | [6] 3.32 µM | [8] 6.11 µM
inactive: [1] | [16] | [10] | [12]

Cc1ccn(-c2ccc(-c3ncco3)cc2)c(=O)c1-c1ccc2nc(N)ncc2c1
active: [3] 3.32 µM | [8] 2.73 µM
inactive: [14] | [5] | [16] | [17] | [11]

CS(=O)(=O)N(Cc1ccco1)CC(O)Cn1c2ccccc2c2ccccc21 (centres undefined)
inactive: [1] | [4] | [14] | [5] | [15] | [17] | [7] | [10] | [11]

COCCOC(=O)C1=C(C)NC2=C(C(=O)CC(c3ccccc3OC)C2)C1c1cccc(O)c1 (centres undefined)
active: [2] 23.5 µM | [3] 18.7 µM | [14] 18.7 µM | [15] 13.6 µM | [16] 20.9 µM | [17] 13.2 µM | [8] 19.3 µM | [9] 18.7 µM | [10] 14.8 µM
inactive: [18] | [11]

COc1cc(N2CCC(N3CCN(C)CC3)CC2)ccc1Nc1ncnc(Nc2ccccc2S(=O)(=O)C(C)C)n1
active: [2] 9.35 µM | [4] 15.3 µM | [15] 27.1 µM | [12] 5.26 µM
inactive: [1] | [6] | [10] | [11]

CN1CCN(CCOc2cc(OC3CCOCC3)c3c(Nc4c(Cl)ccc5c4OCO5)ncnc3c2)CC1
inactive: [11]
active: [1] 18.7 µM | [13] 9.35 µM | [4] 7.69 µM | [15] 13.6 µM | [17] 18.7 µM | [8] 17.2 µM | [9] 20.9 µM

COc1ccc(-c2cc(=O)c3c(O)cc(O)cc3o2)cc1O
inactive: [5] | [10] | [11] | [12]
active: [3] 2.64 µM | [4] 21.7 µM | [14] 11.8 µM | [6] 18.7 µM | [15] 24.1 µM | [16] 4.69 µM | [17] 7.43 µM

N#Cc1ccc(NC(=O)Nc2ccccc2Br)c2n[nH]nc12
inactive: [1] | [5] | [6] | [7] | [9] | [10] | [11]
active: [3] 26.4 µM | [17] 26.4 µM | [8] 21.7 µM

CC[C@]1(O)C[C@@H]2CN(CCc3c([nH]c4ccccc34)[C@@](C(=O)OC)(c3cc4c(cc3OC)N(C=O)[C@@H]3C45CCN4CC=C[C@](CC)([C@H]45)[C@@H](OC(C)=O)[C@]3(O)C(=O)OC)C2)C1 (some centres undefined)
inactive: [4] | [6] | [17] | [8] | [10] | [11]
active: [3] 20.9 µM

Cc1cccc(Nc2nc(-c3ccncc3)cs2)c1
active: [13] 16.6 µM | [8] 21.7 µM
inactive: [3] | [5] | [6] | [15] | [16] | [7] | [10] | [11] | [12]
